Consider eleven molecules from the supplement of paper PMC7380943.

Assay [1] relates to CLZ3 (HCA2 human fibroblast dual HR-NHEJ reporter). The assay is described as follows: NHEJ repair efficiency (GFP+ cells) relative to control (log10 fold); higher = more non-homologous end joining. Particulars: 5 µM; doxycycline 0.5 ug/mL.
Assay [2] shares this test system. The assay is described as follows: HR repair efficiency (tdTomato+ cells) relative to control (log10 fold); higher = more homologous recombination. Particulars: 5 µM; doxycycline 0.5 ug/mL.
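Wherever HR repair efficiency (tdTomato+ cells) relative to control is given: compound given one day before doxycycline, which switches on I-SceI endonuclease expression to create double-strand breaks within the integrated reporter.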
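Wherever NHEJ repair efficiency (GFP+ cells) relative to control is given: compound given one day ahead of doxycycline, which switches on I-SceI endonuclease to cut the chromosomally integrated reporter and create DSBs.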

Consider `CC(=O)S[C@@H]1CC2=CC(=O)CC[C@]2(C)[C@H]2CC[C@@]3(C)[C@@H](CC[C@@]34CCC(=O)O4)[C@H]12` [Spironolactone], for which the “NHEJ repair efficiency (log10)” value in assay [1] was 0.15. Further, the “HR repair efficiency (log10)” value in assay [2] is -0.0059.

Regarding `Nc1ncnc2c1ncn2[C@@H]1O[C@H](CO)C[C@H]1O` [Cordycepin], in assay [1], the “NHEJ repair efficiency (log10)” value was determined as 0.007. Further, in assay [2], the “HR repair efficiency (log10)” value was -0.139.

Consider `COc1ccc(-c2oc3cc(OC)c(OC)c(O)c3c(=O)c2OC)cc1O` [Vitexicarpin], for which the “NHEJ repair efficiency (log10)” value in assay [1] was -0.0426. For the same molecule, the “HR repair efficiency (log10)” value in assay [2] is -0.203.

Turning to `Oc1cc(O)c2c(c1)O[C@H](c1ccc(O)c(O)c1)[C@H](O)[C@H]2c1c(O)cc(O)c2c1O[C@H](c1ccc(O)c(O)c1)[C@H](O)C2` [Procyanidin B2], the “NHEJ repair efficiency (log10)” value in assay [1] turned out to be 0.092. Further, in assay [2], the “HR repair efficiency (log10)” value was -0.122.

For `O=c1c(-c2ccc(O)cc2)coc2cc(O)cc(O)c12` [Genistein], the “NHEJ repair efficiency (log10)” value in assay [1] was -0.0971. Besides, in assay [2], the “HR repair efficiency (log10)” value is -0.179.

Take `Cn1c(=O)c2c(ncn2C)n(C)c1=O` [Caffeine]: the “NHEJ repair efficiency (log10)” value in assay [1] stood at 0.103. Besides, the “HR repair efficiency (log10)” value in assay [2] was 0.0527.

In the case of `COc1cc(O)c(C(C)=O)cc1S(=O)(=O)O` [Sodium Paeonol Sulfonate], the “NHEJ repair efficiency (log10)” value in assay [1] was 0.0246. Also, the “HR repair efficiency (log10)” value in assay [2] worked out at 0.0512.

Consider `Oc1ccc(/C=C/c2cc(O)cc(O)c2)cc1` [Resveratrol], for which the “NHEJ repair efficiency (log10)” value in assay [1] is -0.0132. Moreover, in assay [2], the “HR repair efficiency (log10)” value came to 0.0336.

In the case of `COc1ccc(/C=C/C(=O)O)cc1O` [Isoferulic acid], in assay [1], the “NHEJ repair efficiency (log10)” value was found to be 0.104. The “HR repair efficiency (log10)” value in assay [2] was -0.0013.

On to `CC(C)(O)[C@H](O)COc1c2ccoc2cc2oc(=O)ccc12` [Oxypeucedanin Hydrate], for which the “NHEJ repair efficiency (log10)” value in assay [1] was -0.0248. For the same molecule, the “HR repair efficiency (log10)” value in assay [2] came to 0.00711.

With `COc1cc([C@H]2OC[C@H]3[C@@H]2CO[C@@H]3c2ccc(O[C@@H]3O[C@H](CO)[C@@H](O)[C@H](O)[C@H]3O)c(OC)c2)ccc1O[C@@H]1O[C@H](CO)[C@@H](O)[C@H](O)[C@H]1O` [PinoresinolDiglucoside], in assay [1], the “NHEJ repair efficiency (log10)” value is -0.0902. The “HR repair efficiency (log10)” value in assay [2] was -0.138.
